Sensor-assay potency score (higher = more potent) data for 40 sequences are collected here from the OligoGym collection.
Note: reference of the scale not given here.

In the first assay the target is HHATL. Put plainly: pooled miR-30 sensor sort-seq; sequence = guide strand. The note with it: shRNA.
For TTAGCAAACAGCACATGTCCGG, the sensor-assay potency score (higher = more potent) was -0.577.

Consider TTGAGCAGGTCAGCTAAGGAGT, for which the sensor-assay potency score (higher = more potent) is -0.763.

Take TACACAGCATACATCCAGGAGC: the sensor-assay potency score (higher = more potent) is -1.03.

With TTGGCGAACTTGAGGTCGCTGG, the sensor-assay potency score (higher = more potent) is -0.951.

TAGAGTGCGGTGATGCACTTGG came in with a sensor-assay potency score (higher = more potent) of 0.641.

For the sequence TCAGCCACATCCATCTTCCGGC, the sensor-assay potency score (higher = more potent) was -0.0987.

As to TACACATATTTGCAAAGCCAGT, the sensor-assay potency score (higher = more potent) was -1.98.

Regarding TAGCAAACAGCACATGTCCGGA, the sensor-assay potency score (higher = more potent) is -0.627.

Turning to TTTGGGGCAACCATCGTGCAGA, the sensor-assay potency score (higher = more potent) was -0.825.

In the case of ATATTTGCAAAGCCAGTCGTTG, the sensor-assay potency score (higher = more potent) is -0.866.

A further assay concerns the target HIC1. Described as above. The note with it: shRNA.
Turning to ATCGTGTCCAGCATCGTCTGCC, the sensor-assay potency score (higher = more potent) is -0.128.

Consider TGAGGTTGCGTTGCTGTGCGAA, for which the sensor-assay potency score (higher = more potent) was -0.814.

Take TTGTAGTCGTCGCCGTCGCCGC: the sensor-assay potency score (higher = more potent) was -1.19.

For TTGTCGCACGACGCGCAGCGGT, the sensor-assay potency score (higher = more potent) was -1.62.

With TACAGCTCGGCGCAGTGCGTGT, the sensor-assay potency score (higher = more potent) is -1.35.

Turning to TTGCGTTGCTGTGCGAACTTGC, the sensor-assay potency score (higher = more potent) is -0.297.

With TGCTCTTGTAGTCGTCGCCGTC, the sensor-assay potency score (higher = more potent) was -0.864.

As to TAGTCGTCGCCGTCGCCGCCCG, the sensor-assay potency score (higher = more potent) is -0.822.

In the case of TTCTTGGACAGGTCCAGGCCAC, the sensor-assay potency score (higher = more potent) was -0.94.

As for TTCAGCTGCTCAGAGCTGGGGA, the sensor-assay potency score (higher = more potent) was -0.306.

Turning to TTGTAGCTCTTGTCGCACGACG, the sensor-assay potency score (higher = more potent) was -1.22.

For another assay, the target named is HINT3. The assay is described as above. As to conditions: shRNA.
For TAACTGACTACTTACTGAGAAA, the sensor-assay potency score (higher = more potent) is -1.61.

As for TATCTTTGAAGCAAATTAGGTC, the sensor-assay potency score (higher = more potent) is -0.138.

Regarding TTGACTCTATAAACCAACTTGG, the sensor-assay potency score (higher = more potent) was -0.569.

For TTTTCCAACAGTTACCATGTTC, the sensor-assay potency score (higher = more potent) was -0.723.

For TCTTAGGAAACAGACATTCAGA, the sensor-assay potency score (higher = more potent) was -1.03.

Sequence TTTGAAGCAAATTAGGTCCTCA yielded a sensor-assay potency score (higher = more potent) of 0.444.

TATAACTGACTACTTACTGAGA: the sensor-assay potency score (higher = more potent) is -0.693.

Regarding TACCACTTCATGCTGAACCAAG, the sensor-assay potency score (higher = more potent) was -0.805.

ATTGACTCTATAAACCAACTTG: the sensor-assay potency score (higher = more potent) was -0.483.

Regarding TTGATTAACAGAATTTGTCTTA, the sensor-assay potency score (higher = more potent) worked out at 0.577.

In the case of TATCATATATATAAAATCCTTA, the sensor-assay potency score (higher = more potent) was -0.582.

Regarding TTCTACTTGATCTTTCCTTAGA, the sensor-assay potency score (higher = more potent) was -0.545.

Another assay deals with HIP1R. The description is as above. As to conditions: shRNA.
Consider TTCTTGGTGGTTACACTTCGGG, for which the sensor-assay potency score (higher = more potent) is -1.05.

Turning to TTTGTCAAGCTGGTGGTCCTGT, the sensor-assay potency score (higher = more potent) worked out at 0.332.

Sequence TTGAACAGGAGCTTGACCGTGT yielded a sensor-assay potency score (higher = more potent) of 0.954.

TTGAAGTACAGCATGTCGGAGG: the sensor-assay potency score (higher = more potent) was -0.0916.

On to TACCTCATCTGTCACCTCCAGG, for which the sensor-assay potency score (higher = more potent) is -0.947.

As to TTGAGGTGGAAGGAGATCTTGG, the sensor-assay potency score (higher = more potent) was -0.812.

Take TTGGTCAGCAGCAGCTTGGTGT: the sensor-assay potency score (higher = more potent) is -0.763.
